From PubChem BioAssay (Tox21)
Records with an inconclusive call do not appear. Where a call stands in place of a potency, no number is given. Activity calls are given as the source filed them. Unless noted, the call rests on the fitted dose curve.

What was measured:
[1] = Nuclear factor erythroid 2-related factor 2/antioxidant responsive element (Nrf2/ARE) small molecule agonists: qHTS cell viability counter screen in human keratinocytes (AID 1919968; active means well fitted curve in the direction sought with a large enough effect in the repeat runs; an effect the other way counts as inactive or inconclusive; further: nearly all actives have a fitted effect of over 55% in size)
Method in brief: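 Fluorescence read-out from CellTiter-Fluor after 1 h at 37 C. Wells held HaCaT-derived ARE-luciferase reporter cells (1,500/well) treated 23 h with DMSO-dissolved compounds. Run in the same wells as the luciferase agonist read.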

[2] = Nuclear factor erythroid 2-related factor 2/antioxidant responsive element (Nrf2/ARE) small molecule agonists: luciferase reporter gene qHTS assay in human keratinocytes (AID 1919969); further: nearly all actives have a fitted effect of over 35% in size; further: potency means the concentration at half of the fitted maximal effect
[3] = target: Gonadotropin-releasing hormone receptor (Homo sapiens) (UniProt P30968); assay: Human gonadotropin-releasing hormone receptor (GnRHR) small molecule agonists, calcium flux assay in GnRHR-HEK293 cells (AID 1920063); further: nearly all actives have a fitted effect of over 35% in size
Method in brief: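 Calcium-dye fluorescence, Ex/Em=480/540, recorded every 1 sec over 3 min after compound addition to GnRHR-HEK293 cells. Cells had been seeded 18 hours earlier and dye-loaded for 1 hour at 37 C. Fifteen concentrations, triplicates.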

[4] = target: KiSS-1 receptor (Homo sapiens) (UniProt Q969F8); assay: Human kisspeptin (KISS1R) small molecule agonists, calcium flux assay in KISS1R-HEK293 cells (AID 1920064; active means well fitted curve in the direction sought with a large enough effect in the repeat runs; an effect the other way counts as inactive or inconclusive)
Method in brief: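 Calcium flux read-out: kinetic fluorescence at Ex/Em=480/540, 1 s intervals over 3 min, after pin-tool compound addition to dye-loaded KISS1R-HEK293 cells. Fifteen concentrations, triplicates.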

[5] = G protein-coupled receptor (GPCR) small molecule agonists, calcium flux assay: HEK293 wild type cell line counter screen (AID 1920065)
Method in brief: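 Agonist mode; 18 h seeding at 37 C, 1 h dye load at 37 C; compounds pinned from DMSO, ATP as positive control; kinetic fluorescence 480/540 nm, 3 min, 1 s reads; 15 concentrations, triplicate.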

[6] = p53 small molecule agonists, cell-based qHTS assay with human liver microsomes (AID 1963577);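 further: p53 response element beta-lactamase reporter cells with liver microsomes plus NADPH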
Method in brief: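 p53RE-bla cells; 5 h settle, 37 C/5% CO2; cpd + HLM 0.5 mg/mL + NADPH 0.5 mg/mL (final); 16 h 37 C; LiveBLAzer 2 h RT dark; fluorescence readout.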

[7] = p53 small molecule agonists, cell-based qHTS assay with rat liver microsomes (AID 1963578)
Method in brief: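 Rat liver microsome activation: microsomes 0.5 mg/mL, NADPH 0.5 mg/mL final; p53RE-bla cells, 16 h 37 C; LiveBLAzer readout, 2 h RT dark.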

[8] = p53 small molecule agonists, cell-based qHTS assay with human liver microsomes: qHTS cell viability counter screen (AID 1963579); further: nearly all actives have a fitted effect of over 45% in size
Method in brief: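 Luminescent CellTiter-Glo read-out, 30 min at room temperature, gauged cytotoxicity in p53RE-bla cells exposed 16 h at 37 C to DMSO-dissolved compounds with metabolic activation by human liver microsomes and NADPH, each 0.5 mg/mL final.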

[9] = p53 small molecule agonists, cell-based qHTS assay with rat liver microsomes: qHTS cell viability counter screen (AID 1963580); further: nearly all actives have a fitted effect of over 45% in size
Method in brief: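 After the beta-lactamase ratio was read, CellTiter-Glo was added to the same wells and luminescence measured at 30 min; cells had been treated 16 h at 37 C with compounds, rat liver microsomes and NADPH (0.5 mg/mL final each).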

[10] = p53 small molecule agonists, cell-based qHTS assay: qHTS cell viability counter screen (AID 1963581); further: nearly all actives have a fitted effect of over 45% in size
Method in brief: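 Cytotoxicity read-out: ATP-based luminescence (CellTiter-Glo, 30 min RT) measured in the same wells as the p53 reporter assay, HCT-116 p53RE-bla cells, 16 h compound exposure at 37 C.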

[11] = p53 small molecule agonists, cell-based qHTS assay (AID 1963582; active means well fitted activation curve with a large enough effect in the signal ratio in the repeat runs, not every such curve was filed as active; the % refers to the signal ratio)
Method in brief: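 Fluorescence intensity read-out of a beta-lactamase reporter under a p53 response element. Cells were exposed to DMSO-dissolved compounds for 16 h at 37 C, then developed with FRET substrate for 2 h at RT.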

[12] = target: 5-hydroxytryptamine receptor 2A (Homo sapiens) (UniProt P28223); assay: 5-hydroxytryptamine receptor 2A (HTR2A) small molecule antagonists, cell-based qHTS assay (AID 1963586); further: nearly all actives have a fitted effect of over 45% in size
Method in brief: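 CHO cells stably expressing human HTR2A were plated for 18 h at 37 C, then loaded with calcium dye for 1 h. Compounds were preincubated 5 min at room temperature before DOI (4 nM solution) was added. Kinetic fluorescence was read for 3 min.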

[13] = target: 5-hydroxytryptamine receptor 2A (Homo sapiens) (UniProt P28223); assay: 5-hydroxytryptamine receptor 2A (HTR2A) small molecule agonists, cell-based qHTS assay (AID 1963587); further: nearly all actives have a fitted effect of over 30% in size
Method in brief: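 CHO cells stably expressing human HTR2A, plated 18 h, loaded with calcium dye 1 h at 37 C. Agonist mode: compounds added and intracellular calcium fluorescence recorded kinetically for 2 min at 1 sec intervals.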

[14] = target: Muscarinic acetylcholine receptor M1 (Homo sapiens) (UniProt P11229); assay: Cholinergic receptor muscarinic 1 (CHRM1) small molecule antagonists, cell-based qHTS assay (AID 1963588); further: nearly all actives have a fitted effect of over 40% in size
Method in brief: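 Compounds were tested at 15 concentrations in three independent runs. Dye-loaded CHRM1-CHO cells were exposed 5 min at room temperature before stimulation by acetylcholine added at 50nM. Intracellular calcium was read kinetically on FDSS for 3 min.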

[15] = target: Muscarinic acetylcholine receptor M1 (Homo sapiens) (UniProt P11229); assay: Cholinergic receptor muscarinic 1 (CHRM1) small molecule agonists, cell-based qHTS assay (AID 1963589); further: nearly all actives have a fitted effect of over 35% in size
Method in brief: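 Calcium flux read-out: kinetic fluorescence at 1 sec intervals after pin-tool compound addition to dye-loaded CHRM1-CHO cells (human M1). Agonist mode; 15 concentrations tested in triplicate independent runs.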

[16] = cAMP Responsive Elements (CRE) small molecule agonists, cell-based qHTS assay (AID 1963590)
Method in brief: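 Beta-lactamase reporter readout: LiveBLAzer B/G FRET substrate, 2 h at room temperature, added after 3 h compound treatment of CRE-bla HEK 293T cells at 37 C/5% CO2.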

[17] = cAMP Responsive Elements (CRE) small molecule antagonists, cell-based qHTS assay (AID 1963591; active means well fitted inhibition curve with a large enough effect in the signal ratio in the repeat runs, not every such curve was filed as active; the % refers to the signal ratio)
Method in brief: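 HEK293T CRE-bla; 18 h preincubation; compound pin-transfer; NKH477 0.25 uM final, 3 h, 37 C; LiveBLAzer FRET substrate 2 h RT.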

[18] = target: Beta-2 adrenergic receptor (Homo sapiens) (UniProt P07550); assay: Adrenergic beta2 receptor (ADRB2) small molecule antagonists, cell-based qHTS assay (AID 1963592); further: series mostly up to about 92 µM; nearly all actives have a fitted effect of over 50% in size
Method in brief: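 Assay format: CHO-ADRB2 cells, 18-20hr seeding at 37C/5% CO2, then compound plus 1nM isoproterenol agonist mix for 0.5hr RT. Homogeneous time-resolved fluorescence cAMP detection after 1hr, expressed as 665/615 nm ratio.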

[19] = target: D(2) dopamine receptor (Homo sapiens) (UniProt P14416); assay: Dopamine D2 receptor (DRD2) small molecule agonists, cell-based qHTS assay (AID 1963594); further: nearly all actives have a fitted effect of over 35% in size
Method in brief: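 HEK293 cells stably expressing human DRD2, pre-treated with PDE inhibitor Ro20-1724 (0.1 mM final) and compound 10 min at room temperature, then stimulated with NKH477 (200nM […]) for 30 min. cAMP read by HTRF (665/620 nm).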

[20] = target: D(2) dopamine receptor (Homo sapiens) (UniProt P14416); assay: Dopamine D2 receptor (DRD2) small molecule antagonists, cell-based qHTS assay (AID 1963595; active means well fitted inhibition curve with a large enough effect in the signal ratio in the repeat runs, with a control signal flat; the % refers to the signal ratio)
Method in brief: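 Human DRD2 antagonist qHTS measuring cAMP by HTRF. The cells are exposed to compound for 10 min, then to NKH477 (200 nM) and quinpirole (12 nM) for 30 min at RT, with Ro20-1724 (0.1 mM) present throughout.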

Chain of Gonadotropin-releasing hormone receptor (Homo sapiens) (P30968 whole entry, looked up): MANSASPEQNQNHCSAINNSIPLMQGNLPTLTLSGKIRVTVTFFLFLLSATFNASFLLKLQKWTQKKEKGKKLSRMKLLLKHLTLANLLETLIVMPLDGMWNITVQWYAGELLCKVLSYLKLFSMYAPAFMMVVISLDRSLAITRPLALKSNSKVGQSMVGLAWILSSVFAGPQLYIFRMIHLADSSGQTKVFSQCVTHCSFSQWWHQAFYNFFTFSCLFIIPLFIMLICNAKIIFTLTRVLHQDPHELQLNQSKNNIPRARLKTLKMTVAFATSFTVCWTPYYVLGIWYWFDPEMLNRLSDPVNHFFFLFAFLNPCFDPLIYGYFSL
Chain of 5-hydroxytryptamine receptor 2A (Homo sapiens) (P28223 whole entry, looked up): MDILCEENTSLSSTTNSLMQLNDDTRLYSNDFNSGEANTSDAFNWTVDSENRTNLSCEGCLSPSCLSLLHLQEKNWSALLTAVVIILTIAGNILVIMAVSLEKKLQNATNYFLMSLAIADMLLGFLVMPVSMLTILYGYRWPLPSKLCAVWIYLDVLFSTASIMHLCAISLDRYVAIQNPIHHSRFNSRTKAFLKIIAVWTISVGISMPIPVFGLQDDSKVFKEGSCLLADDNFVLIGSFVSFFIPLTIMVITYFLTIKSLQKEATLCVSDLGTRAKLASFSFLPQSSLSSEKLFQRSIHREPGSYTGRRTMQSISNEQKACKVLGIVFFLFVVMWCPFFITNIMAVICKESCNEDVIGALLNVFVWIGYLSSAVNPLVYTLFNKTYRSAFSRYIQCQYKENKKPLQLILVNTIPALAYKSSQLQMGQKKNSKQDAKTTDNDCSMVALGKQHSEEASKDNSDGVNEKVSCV
Chain of KiSS-1 receptor (Homo sapiens) (Q969F8 whole entry, looked up): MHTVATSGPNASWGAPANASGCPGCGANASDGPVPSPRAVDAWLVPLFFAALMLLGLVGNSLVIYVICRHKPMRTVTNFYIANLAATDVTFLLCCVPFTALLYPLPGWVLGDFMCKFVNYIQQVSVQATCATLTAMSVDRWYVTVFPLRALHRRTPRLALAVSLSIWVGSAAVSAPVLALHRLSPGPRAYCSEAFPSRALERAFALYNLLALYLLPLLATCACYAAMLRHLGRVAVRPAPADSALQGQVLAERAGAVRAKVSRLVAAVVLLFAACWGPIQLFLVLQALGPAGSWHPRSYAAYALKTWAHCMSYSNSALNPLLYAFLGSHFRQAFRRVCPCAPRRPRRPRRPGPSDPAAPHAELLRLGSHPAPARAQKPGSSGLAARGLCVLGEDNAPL
Chain of D(2) dopamine receptor (Homo sapiens) (P14416 whole entry, looked up): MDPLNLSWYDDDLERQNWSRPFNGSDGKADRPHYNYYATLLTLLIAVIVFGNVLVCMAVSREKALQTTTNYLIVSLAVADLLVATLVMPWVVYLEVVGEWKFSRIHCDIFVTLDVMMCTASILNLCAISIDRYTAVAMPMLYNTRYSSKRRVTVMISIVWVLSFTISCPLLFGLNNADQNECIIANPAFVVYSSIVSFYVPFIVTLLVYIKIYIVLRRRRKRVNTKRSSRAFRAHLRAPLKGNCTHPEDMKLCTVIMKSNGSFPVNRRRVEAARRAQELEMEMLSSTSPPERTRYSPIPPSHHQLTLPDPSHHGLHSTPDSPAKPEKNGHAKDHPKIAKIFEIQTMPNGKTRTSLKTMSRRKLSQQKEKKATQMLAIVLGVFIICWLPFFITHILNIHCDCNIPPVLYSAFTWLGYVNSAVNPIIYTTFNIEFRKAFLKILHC
Chain of Muscarinic acetylcholine receptor M1 (Homo sapiens) (P11229 whole entry, looked up): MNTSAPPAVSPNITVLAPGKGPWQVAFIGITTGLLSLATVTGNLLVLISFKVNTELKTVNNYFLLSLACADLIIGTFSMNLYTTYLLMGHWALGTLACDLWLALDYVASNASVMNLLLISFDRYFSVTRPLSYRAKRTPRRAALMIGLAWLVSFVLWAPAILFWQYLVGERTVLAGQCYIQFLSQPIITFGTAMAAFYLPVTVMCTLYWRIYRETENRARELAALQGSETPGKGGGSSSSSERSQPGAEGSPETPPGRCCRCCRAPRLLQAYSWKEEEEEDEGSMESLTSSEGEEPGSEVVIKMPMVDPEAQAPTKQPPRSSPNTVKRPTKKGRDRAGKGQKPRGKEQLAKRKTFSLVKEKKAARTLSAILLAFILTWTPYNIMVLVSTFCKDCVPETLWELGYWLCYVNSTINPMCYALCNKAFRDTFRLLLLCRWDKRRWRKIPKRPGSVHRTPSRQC
Chain of Beta-2 adrenergic receptor (Homo sapiens) (P07550 whole entry, looked up): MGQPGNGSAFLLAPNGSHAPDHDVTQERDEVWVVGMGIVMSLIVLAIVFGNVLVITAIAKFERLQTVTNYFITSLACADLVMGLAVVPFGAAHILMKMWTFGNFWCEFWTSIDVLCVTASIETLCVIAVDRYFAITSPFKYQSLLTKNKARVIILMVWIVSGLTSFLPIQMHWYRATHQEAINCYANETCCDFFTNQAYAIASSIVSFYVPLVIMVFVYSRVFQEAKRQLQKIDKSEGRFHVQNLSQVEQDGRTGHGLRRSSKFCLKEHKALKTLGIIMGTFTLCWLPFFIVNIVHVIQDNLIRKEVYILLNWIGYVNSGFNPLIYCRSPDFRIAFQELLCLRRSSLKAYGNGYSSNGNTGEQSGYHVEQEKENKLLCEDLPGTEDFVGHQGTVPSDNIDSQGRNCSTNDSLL

| Compound | Potency [1] | Potency [2] | Potency [3] | Potency [4] | Potency [5] | Potency [6] | Potency [7] | Potency [8] | Potency [9] | Potency [10] | Potency [11] | Potency [12] | Potency [13] | Potency [14] | Potency [15] | Potency [16] | Potency [17] | Potency [18] | Potency [19] | Potency [20] |
| --- | --- | --- | --- | --- | --- | --- | --- | --- | --- | --- | --- | --- | --- | --- | --- | --- | --- | --- | --- | --- |
| C=CC(C)=O | inactive | 5.97 µM (active) | inactive | inactive | inactive | inactive | inactive | inactive | inactive | inactive | inactive | inactive | inactive | inactive | inactive | inactive | inactive | inactive | inactive | inactive |
| O=P(Cl)(Cl)Cl | inactive | inactive | inactive | inactive | inactive | inactive | inactive | inactive | inactive | inactive | inactive | inactive | inactive | inactive | inactive | inactive | inactive | inactive | inactive | inactive |
| C1CN2CCC1CC2 | inactive | inactive | inactive | inactive | inactive | inactive | inactive | inactive | inactive | inactive | inactive | inactive | inactive | inactive | inactive | inactive | inactive | inactive | inactive | inactive |
| CC(C)(C)C(=O)CCl | inactive | inactive | inactive | inactive | inactive | inactive | inactive | inactive | inactive | inactive | inactive | inactive | inactive | inactive | inactive | inactive | inactive | inactive | inactive | inactive |
| N#CCCCl | inactive | inactive | inactive | inactive | inactive | inactive | inactive | inactive | inactive | inactive | inactive | inactive | inactive | inactive | inactive | inactive | inactive | inactive | inactive | inactive |
| CCOP(=O)(OCC)OCC | inactive | inactive | inactive | inactive | inactive | inactive | inactive | inactive | inactive | inactive | inactive | inactive | inactive | inactive | inactive | inactive | inactive | inactive | inactive | inactive |
| O=[N+]([O-])c1cc(Cl)ccc1Cl | inactive | inactive | inactive | inactive | inactive | inactive | inactive | inactive | inactive | inactive | inactive | inactive | inactive | inactive | inactive | inactive | inactive | inactive | inactive | inactive |
